Screens as filed in PubChem.
Most compounds without a hit are left out; they make up all but 3.4% or so of the library.
GPR151 ag: activators of human GPR151, primary screen, cell-based, PathHunter beta-arrestin, luminescence; activation, % at 11.2 µM; PathHunter beta-arrestin GPR151 cells; G-protein coupled receptor 151 (Homo sapiens), Q8TDV0; actives 1% (n = 650,000); in the data active means activation above about 4.9%;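 further: 0% = median of compound wells and 100% = cells with positive control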
Target sequence (Q8TDV0 whole entry, looked up): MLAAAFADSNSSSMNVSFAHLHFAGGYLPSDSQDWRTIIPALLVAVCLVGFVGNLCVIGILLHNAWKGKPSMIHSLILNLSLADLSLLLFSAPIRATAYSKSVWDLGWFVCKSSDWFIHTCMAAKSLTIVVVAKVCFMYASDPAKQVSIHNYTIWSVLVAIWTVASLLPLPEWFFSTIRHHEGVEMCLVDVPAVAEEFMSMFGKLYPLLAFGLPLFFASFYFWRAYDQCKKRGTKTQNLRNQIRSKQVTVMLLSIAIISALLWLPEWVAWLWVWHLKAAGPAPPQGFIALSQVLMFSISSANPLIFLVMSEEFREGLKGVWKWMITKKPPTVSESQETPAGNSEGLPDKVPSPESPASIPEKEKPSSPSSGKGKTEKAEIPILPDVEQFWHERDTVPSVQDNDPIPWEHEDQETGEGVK
TEAD-YAP inh: TEAD-YAP interaction inhibition, primary screen, TEAD-YAP interaction inhibitor project, luminescence, HEK-TIYL cells | actives 1.4% (n = 640,000) | inhibition, % at 9.12 µM | TEAD-Gal4/YAP UAS-luciferase luminescence; in the data active means inhibition above about 32%;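 further: 0% = median of test compound wells and 100% = reference inhibitor wells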
FBW7 activator: FBW7 E3 ligase activators, primary screen, biochemical, AlphaScreen, human; F-box/WD repeat-containing protein 7 (Homo sapiens), Q969H0; AlphaScreen FBW7–phospho-cyclin E peptide binding, activator screen; normalized activity (activation), % at 26.1 µM; actives 0.13% (n = 650,000); AID 1259310, 2017; in the data active means normalized activity above about 1.9%;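 further: purified mutant Fbw7 with reduced substrate affinity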
MITF inh: MITF inhibitors, primary screen, biochemical, AlphaScreen, human; AlphaScreen MITF homodimerization, bead proximity signal; inhibition, % at 2.6 µM; actives 0.91% (n = 650,000); AID 1259374, 2018; in the data active means inhibition above about 50%;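 further: 0% = vehicle wells with protein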
The depositor's hits bear a star.

SMILES	GPR151 ag	TEAD-YAP inh	FBW7 activator	MITF inh
CCOc1ccccc1-n1c(SCC(=O)OC)nnc1-c1cccnc1	0	10	2	8
CCC(C)C(=O)NCc1nnc2n1CCN(C(=O)COc1ccc(Cl)cc1C)CC2 (configuration not stated)	-1	-1	0	7
O=C(c1cccs1)N1CCCC(c2nc(-c3ccncc3)ncc2-c2ccccc2)C1 (configuration not stated)	1	51*	0	-6
CCN(CCN(C)C)Cc1ccc(F)c(Br)c1	-1	8	0	27
CCOC(=O)CSCc1nc(-c2ccc(C)cc2)oc1C	0	80*	0	-6
OCc1ccc(-c2ncn(-c3ccc(Nc4nccc(-c5cc(F)cc(N6CCOCC6)c5)n4)cc3)n2)nc1	0	83*	0	-1
CNC(=O)c1cc(F)ccc1Nc1cc(Nc2ccc(NC(C)=O)cc2)ncc1C(F)(F)F	0	38*	0	0
N#C/C(=C\c1ccccc1)c1nn(CCO)c(N)c1C#N	2	-17	0	16
Cc1nc2c(C(=O)NCCc3ccccc3)c[nH]n2c(=O)c1Cl	-1	0	0	15
CCOC(=O)c1sc(NC(=O)CSc2nnc(CNC(=O)c3ccc(C)c(C)c3)n2-c2cccc(C)c2)c(C(=O)OCC)c1C	-1	13	0	10
CC(=O)c1ccc(S(=O)(=O)N(C2=NCCCS2)c2ccc(F)cc2)cc1	0	-8	0	-14
CC(=Nc1ccccc1)c1c(O)n(C)c(=O)n(C)c1=O	1	6	0	-5
CSc1ccc(-c2ccc(-n3ccnc3)cc2)nn1	-8	52*	0	-37
Cc1cc(C)n(CCNc2nncc(-c3ccc4c(c3)OCO4)n2)n1	0	28	0	2
O=c1cc(-c2cc(O)c(O)c([C@@H]3O[C@H](CO)[C@@H](O)[C@H](O)[C@H]3O)c2)oc2cc(O[C@@H]3O[C@H](CO)[C@@H](O)[C@H](O)[C@H]3O)cc(O)c12	0	16	0	-16
O=C(Nc1cccc(O)c1)c1cc(C2CC2)on1	-5	84*	0	-4
CC(=O)c1cccc(Nc2nc(-c3ccc(C)cc3)nc3ccccc23)c1	2	1	0	0
O=C(O)CCNc1nc2ccccc2s1	0	42*	0	1
Cc1ccc(Oc2ccc(-c3cnc4ccccc4n3)cc2[N+](=O)[O-])c(-n2nc3ccccc3n2)c1	1	-1	0	6
Fc1cc(-c2ccnc(Nc3ccc(-n4cnc(Br)n4)cc3)n2)cc(N2CCOCC2)c1	0	6	0	-8
CCOC(=O)C1=C(C)N=c2s/c(=C\c3cccc(O)c3)c(=O)n2C1c1ccccc1OC (configuration not stated)	-1	-3	0	0
CCC(=O)NC(c1ccccc1Cl)c1ccc2cccnc2c1O (configuration not stated)	0	89*	-2	31
Cc1ccn2cc(-c3ccc(F)cc3)nc2c1	-11	73*	0	13
COCCNc1ncnc2scc(-c3ccccc3)c12	1	36*	0	-9
CCOc1ccccc1N1CCN(Cc2cccc(OC)c2OC)CC1	1	8	0	23
SMILES	GPR151 ag	TEAD-YAP inh	FBW7 activator	MITF inh
COc1cccc(-c2nn3c(C4COc5ccccc5O4)nnc3s2)c1 (configuration not stated)	2	61*	0	5
CC1CN(Cc2cc([N+](=O)[O-])c3cccnc3c2O)CC(C)O1 (configuration not stated)	-1	54*	-1	84*
CN1CCN(C(=O)c2ccc(N(C)S(C)(=O)=O)cc2)CC1	0	0	0	-4
CCOc1ccc(NC(=O)CC2S/C(=N\N=C3/C=C(C)CC(C)(C)C3)NC2=O)cc1 (configuration not stated)	2	7	0	15
CC(NC(=O)CCl)C1COc2ccccc2O1 (configuration not stated)	0	37*	0	1
c1ccc(CN2CCC(Nc3ncnc4ccccc34)CC2)cc1	0	33*	0	-10
CCC(C)OC(=O)C1=C(C)NC2=C(C(=O)CC(c3ccccc3)C2)C1c1cccc2ccccc12 (configuration not stated)	0	9	2.2*	6
Nc1ccc(Oc2ccc3ccccc3c2Cl)c(Cl)c1	2	-9	1	10
c1cc(Nc2ccnc(Nc3ccc(N4CCOCC4)cc3)n2)c2ccncc2c1	-1	8	2.6*	-12
Nn1c(SCC(=O)NCCc2ccc(Cl)cc2)nnc1C1CCCCC1	1	4	0	9
CN(C)S(=O)(=O)N1CCc2ccc(NC(=O)C3(c4ccccc4)CC3)cc2C1	0	-8	0	4
CCC(=O)NC(c1ccccc1OC)c1ccc2cccnc2c1O (configuration not stated)	1	44*	-2	43
Nc1cccc2c1C(=O)c1c(oc3c1ccc1ccccc13)C2=O	-2	78*	0	-3
CC(C)c1ccc(/C=C2\C(=O)ON=C2c2ccccc2)cc1	0	-3	0	57*
COc1cc(-c2ncnn2-c2sc3c(c2C#N)CCCCC3)ccc1O	0	79*	0	-12
Cc1cc(C(=O)N/N=C/c2c(O)ccc3cc([N+](=O)[O-])ccc23)n[nH]1	-1	0	0	2
CCn1c(=O)[nH]c2c(C(N)=O)nc(-c3ccccn3)nc21	2	6	0	5
CCCCC1CCC(C(=O)Nc2c3c(nn2-c2ccc(C)cc2)CS(=O)(=O)C3)CC1 (configuration not stated)	-3	4	0	6
O=C(O)c1ccc2nc(-c3ccccc3)sc2c1	-5	-13	0	19
Oc1c(CN2CCCCC2)cc(COCc2ccccc2)c2cccnc12	0	74*	-1	98*
CNC(=O)c1ccc2cnc(Nc3ccc(-n4cnc(N5CCOCC5)n4)cc3)nc2c1	1	55*	0	37
CN(C)C(=O)[C@H](O)CNC(=O)c1ccc(Nc2ccc3[nH]ncc3c2)nc1	1	-7	0	-2
Cc1sc2ncnc(N/N=C/c3ccccn3)c2c1C	-1	92*	-1	20
O=C(Cc1ccccc1)Nc1cc(Cl)ccc1Cl	1	-2	0	-3
COC(=O)c1ccc(CN2CCC3(CC2)CC3C(=O)N(C)Cc2cscn2)cc1 (configuration not stated)	0	-7	0	-7
COc1cc(Cl)cc(/C=N/NC(=O)c2ccccc2O)c1O	0	75*	-3	45
